Values joined by “and” are separate entries in the source; they are usually repeats but may differ in a detail not shown here. Equal values may be shown once.
Molecular target: Voltage-gated potassium channel subunit beta-2 (Rattus norvegicus) (UniProt P62483)
Assay: enhancers of rat Kvbeta2 NADPH turnover – biochemical, NADPH fluorescence, primary screen (AID 623);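 also: fluorescence intensity change per second fitted from 20 to 320 s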
Conditions: Recombinant KvBeta, NADPH fluorescence decrease slope, 10 min; at 10 µM; hits give low values;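 active = NADPH fluorescence slope more negative than the mean of all samples by about 3 SD, 99.7% confidence; inactive = the rest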

Sequence of Voltage-gated potassium channel subunit beta-2 (Rattus norvegicus) (P62483 whole entry, looked up): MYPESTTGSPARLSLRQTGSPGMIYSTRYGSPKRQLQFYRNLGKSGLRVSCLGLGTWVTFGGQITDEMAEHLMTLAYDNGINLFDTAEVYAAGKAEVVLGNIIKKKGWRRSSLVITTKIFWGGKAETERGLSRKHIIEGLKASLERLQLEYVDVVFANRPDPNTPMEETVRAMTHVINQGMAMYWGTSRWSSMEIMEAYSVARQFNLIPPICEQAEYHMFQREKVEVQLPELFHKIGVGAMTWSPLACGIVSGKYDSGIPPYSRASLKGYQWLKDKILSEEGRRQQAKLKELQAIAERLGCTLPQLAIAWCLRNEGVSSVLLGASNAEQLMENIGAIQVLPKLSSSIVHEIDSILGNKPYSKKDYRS

NADPH fluorescence slope, inactive:
Cc1cc(C)nc(NS(=O)(=O)c2ccc(N)cc2)n1 -5.4e-05
COc1cc(C2C(C#N)=C(N)Oc3cc(N)ccc32)cc(OC)c1OC (configuration not stated) 1e-06
CN(C)CCCC1(c2ccc(F)cc2)OCc2cc(C#N)ccc21 (configuration not stated) 1.8e-06
CCCc1cc(=O)[nH]c(=S)[nH]1 -6.3e-05
CN(C)CCOC(C)(c1ccccc1)c1ccccn1 (configuration not stated) 2.3e-06
CCCCNC(=O)NS(=O)(=O)c1ccc(C)cc1 3.1e-05
CC(=O)[C@@]1(O)CC[C@H]2[C@@H]3C[C@H](C)C4=CC(=O)C=C[C@]4(C)[C@@]3(F)[C@@H](O)C[C@@]21C -5e-05
O=C1NC(=O)C(c2ccccc2)(c2ccccc2)N1 3.3e-05
CC(C)(C)NC[C@H](O)COc1nsnc1N1CCOCC1 -5e-06
O=C(O)CCC(=O)Nc1ccc(S(=O)(=O)Nc2nccs2)cc1 -5.7e-05
Cc1cc(C(C)(C)C)cc(C)c1CC1=NCCN1 -7.1e-05
CN(C)CCCN1c2ccccc2Sc2ccccc21 -7e-05
Nc1ccc(C(=O)O)c(O)c1 -1.6e-05 and -1e-05
CC(=O)[C@H]1CC[C@H]2[C@@H]3CCC4=CC(=O)CC[C@]4(C)[C@H]3CC[C@]12C -4.8e-05
O=c1n(CCCN2CCN(c3cccc(Cl)c3)CC2)nc2ccccn12 -2.9e-05
Cn1c(=O)c2c(ncn2CC(O)CO)n(C)c1=O (configuration not stated) 4.1e-05
CC1(C)S[C@@H]2[C@H](NC(=O)Cc3ccccc3)C(=O)N2[C@H]1C(=O)O -5.4e-05
CN(C)C(=O)Oc1ccc[n+](C)c1 -5.3e-05
CCCOc1ccc2nc(NC(=O)OC)[nH]c2c1 -3.6e-05
OC(CCN1CCCCC1)(c1ccccc1)C1CCCCC1 (configuration not stated) -8.4e-05
O=c1c(O)c(-c2ccc(O)cc2O)oc2cc(O)cc(O)c12 -0.000116
COC(=O)Nc1nc2ccc(C(=O)c3ccccc3)cc2[nH]1 -9.9e-05
CCc1cccc2c3c([nH]c12)C(CC)(CC(=O)O)OCC3 (configuration not stated) -6.2e-05
C[N+](C)(C)CCCCCCCCCC[N+](C)(C)C -5.9e-05
O=C(c1ccc(F)cc1)C1CCN(CCn2c(=O)[nH]c3ccccc3c2=O)CC1 -6.9e-05
CCN1CCN(C(=O)N[C@@H](C(=O)N[C@@H]2C(=O)N3[C@@H]2SC(C)(C)[C@@H]3C(=O)O)c2ccccc2)C(=O)C1=O -4.7e-05
Cc1ncc([N+](=O)[O-])n1CCO -8.5e-05

Source: PubChem BioAssay
